Sampled rows, rich in hits. Any-hit rate of the full collection: about 1.4%.
AID504770: growth inhibitors of E. coli YBA685 in a screen for V. cholerae RctB (chromosome II replication) inhibitors | E. coli YBA685 rctB-dependent plasmid, OD600 growth, 3 h; hits give low values | z-score (concentration not given with the values) | hit rate 0.27% among 130,000 | AID 504770; in the data active = z-score below about -2, passing the limit was not always enough
PV pol inh: inhibitors of poliovirus RNA polymerase binding and polymerization. AID 588519. hit rate 0.66% among 150,000. P03300. % elongation, % (compound at 16.7 µg/mL). poliovirus polymerase elongation, fluorescence polarization; hits give low values; in the data active = % elongation below about 90%
MbtI inh: inhibitors of Mycobacterium tuberculosis siderophore enzyme MbtI; purified MbtI enzyme, fluorescence intensity read-out; inhibition, % (test concentration not listed); hit rate 0.89% among 100,000; in the data active = inhibition mostly above about 56%, no sharp cut-off; inactive = mostly below about 77%
Target sequence (P9WFX0 whole entry, looked up): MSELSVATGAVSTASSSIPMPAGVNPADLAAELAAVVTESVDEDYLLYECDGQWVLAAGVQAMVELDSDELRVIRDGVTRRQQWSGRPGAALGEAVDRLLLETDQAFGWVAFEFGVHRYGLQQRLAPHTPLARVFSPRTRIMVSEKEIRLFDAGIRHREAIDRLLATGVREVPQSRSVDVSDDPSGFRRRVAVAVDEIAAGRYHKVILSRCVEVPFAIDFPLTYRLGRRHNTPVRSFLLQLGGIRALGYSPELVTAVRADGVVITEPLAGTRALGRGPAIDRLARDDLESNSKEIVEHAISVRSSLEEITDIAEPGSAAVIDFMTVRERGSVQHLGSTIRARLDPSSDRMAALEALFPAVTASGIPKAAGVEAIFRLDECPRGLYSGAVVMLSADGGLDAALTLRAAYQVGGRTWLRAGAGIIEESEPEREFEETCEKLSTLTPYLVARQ
MenB inh: blocks the Mycobacterium tuberculosis MenB enzyme; P9WNP5; MenB enzyme assay, absorbance read-out; inhibition, % (test concentration not listed); hit rate 0.43% among 100,000; AID 540299; in the data active = inhibition above about 21%, passing the limit was not always enough
Numbers without * were called inactive; ! = not active in a repeat.

`COc1cccc(C(=O)Nc2cc3cc(OC)ccc3oc2=O)c1` gave PV pol inh 85*.
Screening CCOc1ccc(C(=O)c2ccccc2C(=O)O)cc1OCC returned AID504770 1.8, PV pol inh 47*, MbtI inh 9 and MenB inh 6.
CCNc1nc(-c2ccccc2)cs1 was read as AID504770 -0.05.
For CCCN(CCC)S(=O)(=O)c1ccc(Br)cc1 the results were AID504770 -0.35, PV pol inh 102 and MbtI inh -15.
Screening O=C(OCC(=O)N1c2ccccc2Sc2ccccc21)c1ccc(Br)o1 returned AID504770 0.85, PV pol inh 106, MbtI inh 11 and MenB inh 15.
`CCCCOC(=O)Sc1nc2ccccc2o1` gave AID504770 -0.75, PV pol inh 97, MbtI inh 91* and MenB inh -62.
`CCC(C)N=Cc1c(O)n(-c2ccccc2)c(=O)[nH]c1=O` (stereo not drawn) gave AID504770 -0.65, PV pol inh 96, MbtI inh 102* and MenB inh -3.
`O=c1[nH]nc(SCc2cn3ccccc3n2)c(=O)[nH]1` gave AID504770 -2.5, PV pol inh 32*, MbtI inh 54 and MenB inh -11.
Screening COCCCNC(=O)CCC(=O)NNc1nc2ccccc2c2nc(C)nn12 returned PV pol inh 24*.
`Cc1cc(NC(=O)CCc2ccccc2)no1` gave AID504770 -0.2.
N#Cc1c(Cl)nc(N2CCOCC2)c(Cl)c1Cl was read as AID504770 -0.1, PV pol inh 104, MbtI inh -9 and MenB inh -20.
`CCOC(=O)CC1Sc2ccccc2N=C1SCC(=O)Nc1ccc(Cl)cc1Cl` (stereo not drawn) gave AID504770 1.9, PV pol inh 110, MbtI inh 96* and MenB inh -54.
CCOC(=O)N1CCC(n2c(SCC(=O)Nc3ccccc3C(=O)OC)nc3ccsc3c2=O)CC1 was read as AID504770 -0.55.
N#Cc1ccc(C(=O)N2CCCSC2=NCCc2ccccc2)cc1 was read as AID504770 -0.2, PV pol inh 99, MbtI inh 3 and MenB inh 6.
Screening CCOC(=O)Cc1csc(SCc2nc3sc4c(c3c(=O)[nH]2)CCCC4)n1 returned AID504770 0.9, PV pol inh 89, MbtI inh 22 and MenB inh -6.
`O=C1C=CC(=O)N1c1ccc(F)c(Cl)c1` gave AID504770 2.4, PV pol inh 101 and MbtI inh 93*.
For CC1CCCC(C)N1C(=O)COc1ccc(-c2nnco2)cc1 (stereo not drawn) the results were AID504770 0.3, PV pol inh 105, MbtI inh 7 and MenB inh -6.
Screening O=C1COc2ccc(-c3csc(-n4nccc4C(F)(F)F)n3)cc2N1 returned AID504770 -0.2, PV pol inh 87*, MbtI inh 14 and MenB inh -23.
For CCOC(=O)c1cccc(NC(=O)N2CCSc3ccccc32)c1 the results were AID504770 0.9, PV pol inh 100, MbtI inh -16 and MenB inh 6.
`CN1C(=O)Cc2ccccc2C1=O` gave AID504770 -1.1, PV pol inh 38*, MbtI inh 15 and MenB inh -70.
For CC(C)(C)OC(=O)N1CCC(c2nc3c(nnn3Cc3ccccc3Cl)c(=O)[nH]2)CC1 the results were AID504770 0.35, PV pol inh 104, MbtI inh -10 and MenB inh -17.
Screening O=C(NC1CCCCC1)c1sc(=S)n2c1[nH]c(=O)c1ccccc12 returned AID504770 1.9, PV pol inh 98, MbtI inh 96* and MenB inh 2.
COc1ccc(CCNC2=CC(=O)OC23CCCCC3)cc1OC was read as AID504770 1.8, PV pol inh 72* and MenB inh 3.
CCOC(=O)C(CC)Sc1nc2c(cnn2-c2ccc(C)c(C)c2)c(=O)[nH]1 (stereo not drawn) was read as AID504770 -0.15, PV pol inh 100, MbtI inh 2 and MenB inh -3.
`CC(C)Nc1nc(NC(C)C)nc(C(N)=O)n1` gave AID504770 1.2, PV pol inh 100, MbtI inh 5 and MenB inh 35*.
COc1ccc(N(Cc2cccs2)C(=O)CSc2n[nH]c(-c3cccs3)n2)cc1 was read as AID504770 -0.3, PV pol inh 101, MbtI inh 8 and MenB inh -15.
`COCCCNC(=O)c1cc(-c2cccnc2)nc2ccc(S(=O)(=O)N3CCC(C)CC3)cc12` gave PV pol inh 47*.
`O=C(O)/C=C1\OC(=O)c2ccccc21` gave AID504770 -0.35, PV pol inh 106, MbtI inh -1 and MenB inh -6.
`O=C(O)CCCS(=O)(=O)c1ccccc1` gave AID504770 0.35, PV pol inh 101, MbtI inh 10 and MenB inh 35*.
N/C(=N\O)c1ccncc1 was read as AID504770 1.7, PV pol inh 102, MbtI inh -8 and MenB inh -17.
CN(C)C(=O)CSc1nc2cc(Cl)ccc2o1 was read as AID504770 -1.2, MbtI inh -5 and MenB inh -27.
For COc1cccc(C=C2C(=O)N(C)C(=S)N(C)C2=O)c1OC the results were AID504770 0.75, PV pol inh 95, MbtI inh 93* and MenB inh -76.
CC(C)C(NC(=O)c1ccco1)C(=O)Nc1sc2c(c1C(N)=O)CCC2 (stereo not drawn) was read as AID504770 -0.25, PV pol inh 95, MbtI inh 66 and MenB inh -83.
O=C1CNC(=O)c2c(nc3n2CCC3)N1 was read as AID504770 1.1, PV pol inh 101, MbtI inh 15 and MenB inh 34*.
Screening Cc1cc(=O)[nH]c(SCc2cn3ccccc3n2)n1 returned AID504770 -1.4.
For Cc1cc(C)c(S(=O)(=O)NC(CC(=O)O)c2ccccc2)c(C)c1 (stereo not drawn) the results were AID504770 -0.05.
CN(CC(=O)O)C(=S)c1ccccc1 was read as AID504770 -0.5, PV pol inh 76*, MbtI inh 54* and MenB inh 5.
`Nn1c(COc2ccccc2)n[nH]c1=S` gave AID504770 -0.75, PV pol inh 80*, MbtI inh 95* and MenB inh -71.
Screening CC(C(=O)N1CCN(Cc2ccccc2)CC1)n1sc2ccccc2c1=O (stereo not drawn) returned AID504770 -1.4, PV pol inh 103, MbtI inh -3 and MenB inh -1.
For CCCCC(CC)CN=C(N)NC(N)=NCCCCCCN=C(N)NC(N)=NCC(CC)CCCC (stereo not drawn) the results were AID504770 -5.1*, PV pol inh 98, MbtI inh 55*! and MenB inh -4.
O=C(/C=C/c1cccs1)/C=C/c1cccs1 was read as AID504770 0.3.
`O=C(COC(=O)/C=C/c1ccc(Br)o1)Nc1ccc(N2CCOCC2)cc1` gave AID504770 0.1, PV pol inh 106, MbtI inh 2 and MenB inh 10.
Cc1cc(Br)cc(C)c1OCCCN(C)C was read as AID504770 0.5, PV pol inh 88*, MbtI inh -4 and MenB inh -1.

Compound activity: PubChem BioAssay, ICCB-Longwood Screening Facility, Harvard Medical School
